Assay results: PubChem BioAssay (EPA / NIEHS)
Values joined by “and” are separate entries in the source; they are usually repeats but may differ in a detail not shown here. Identical values can stand only once. Some structures have more than one record in an assay (separate samples or runs), and their calls can disagree. Active and inactive are the calls of the source. The calls were made as follows: active = hit-call score of the fitted dose curve at least 0.9, where 1 is the maximum; inactive = score below 0.9.

Columns and labels:
[1] = read-out: Interleukin 2 (IL2), IL2 (gene 3558); experiment: BSK_BT_xIL2: BioMAP Diversity Plus: BT Assay for Interleukin 2 (IL2) Biomarker Activity (AID 2284245); conditions: primary human B cells with PBMC
In short: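 Secreted IL-2 was read by Luminex xMAP from B cells co-cultured with PBMC (human primary) 24 h post-dosing; activity was analysed as gain of signal relative to DMSO vehicle.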

[2] = read-out: Collagen IV, COL4A1 (gene 1282); experiment: BSK_MyoF_CollagenIV: BioMAP Diversity Plus: MyoF Assay for Collagen IV Biomarker Activity (AID 2284247); conditions: primary human lung fibroblasts
In short: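 Collagen IV quantified by ELISA in human lung fibroblast cultures 24 h after chemical treatment, with DMSO as baseline. Parallel SRB staining (0.1% SRB after TCA fixation, 560 nm) flags overt cytotoxicity.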

[3] = read-out: Decorin, DCN (gene 1634); experiment: BSK_MyoF_Decorin: BioMAP Diversity Plus: MyoF Assay for Decorin Biomarker Activity (AID 2284265); conditions: primary human lung fibroblasts
In short: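 Lung fibroblast cultures, 24 h chemical exposure. Decorin by ELISA, positive fitting direction, DMSO baseline.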

[4] = BSK_MyoF_SRB: Viability Assessment in the BioMAP Diversity Plus: MyoF Assay (AID 2284267); conditions: primary human lung fibroblasts;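 also: total protein by SRB absorbance in parallel cultures as cytotoxicity measure; cells assessed 24 h after compound addition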
In short: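 Cytotoxicity read-out: after 10% TCA fixation, parallel human lung fibroblast cultures were stained with 0.1% SRB at 24 h post-dosing and read at 560 nm; DMSO served as baseline.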

[5] = read-out: Matrix Metallopeptidase 1 (MMP1), MMP1 (gene 4312); experiment: BSK_MyoF_MMP1: BioMAP Diversity Plus: MyoF Assay for Matrix Metallopeptidase 1 (MMP1) Biomarker Activity (AID 2284268); conditions: primary human lung fibroblasts
In short: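 MMP1 measured by ELISA 24 h after dosing primary human lung fibroblasts; cytotoxicity checked in parallel cultures by sulforhodamine B total-protein staining read at 560 nm.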

[6] = read-out: Monokine induced gamma interferon (MIG), CXCL9 (gene 4283); experiment: BSK_KF3CT_MIG: BioMAP Diversity Plus: KF3CT Assay for Monokine induced gamma interferon (MIG) Biomarker Activity (AID 2284248); conditions: primary human keratinocytes with fibroblasts
In short: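 The assay uses a co-culture of human keratinocytes and foreskin fibroblasts. Measurement occurs 24 hours after dosing, with MIG detected by ELISA and the DMSO control as baseline.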

[7] = read-out: Collagen I, COL1A1 (gene 1277); experiment: BSK_hDFCGF_CollagenI: BioMAP Diversity Plus: hDFCGF Assay for Collagen I Biomarker Activity (AID 2284250); conditions: primary human foreskin fibroblasts
In short: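 Collagen I quantified by ELISA 24 h after chemical dosing of human dermal fibroblast primary cells, with parallel SRB staining (0.1%, TCA-fixed, 560 nm) for overt cytotoxicity.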

[8] = read-out: Interferon-inducible T-cell alpha chemoattractant (ITAC), CXCL11 (gene 6373); experiment: BSK_hDFCGF_ITAC: BioMAP Diversity Plus: hDFCGF Assay for Interferon-inducible T-cell alpha chemoattractant (ITAC) Biomarker Activity (AID 2284251); conditions: primary human foreskin fibroblasts
In short: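 Chemical dosing of primary human foreskin fibroblast cultures preceded ELISA measurement of I-TAC at 24 h. Response was analysed in the positive direction using DMSO as baseline, while parallel SRB staining measured cytotoxicity.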

[9] = read-out: Plasminogen activator inhibitor-1 (PAI1), SERPINE1 (gene 5054); experiment: BSK_KF3CT_PAI1: BioMAP Diversity Plus: KF3CT Assay for Plasminogen activator inhibitor-1 (PAI1) Biomarker Activity (AID 2284252); conditions: primary human keratinocytes with fibroblasts
In short: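 PAI-1 levels quantified by ELISA after 24 h compound exposure of primary human skin keratinocytes co-cultured with fibroblasts. Activity is the gain relative to DMSO; cytotoxicity tracked in parallel cultures via SRB staining.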

[10] = read-out: Interleukin-8 (IL8), CXCL8 (gene 3576); experiment: BSK_KF3CT_IL8: BioMAP Diversity Plus: KF3CT Assay for Interleukin-8 (IL8) Biomarker Activity (AID 2284254); conditions: primary human keratinocytes with fibroblasts
In short: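 ELISA detection of IL-8 from a human skin co-culture, keratinocytes with foreskin fibroblasts, at 24 h following chemical exposure, with gain of signal scored against DMSO controls.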

[11] = read-out: Intercellular Adhesion Molecule 1 (ICAM1), ICAM1 (gene 3383); experiment: BSK_BE3C_ICAM1: BioMAP Diversity Plus: BE3C Assay for Intercellular Adhesion Molecule 1 (ICAM1) Biomarker Activity (AID 2284278); conditions: primary human bronchial epithelial cells;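 also: cell-surface ICAM-1 protein level quantified by ELISA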
In short: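 ICAM-1 quantified by ELISA and fitted against DMSO baseline, 24 h post-dosing in BE3C cultures of primary human lung bronchial epithelial cells. Cytotoxicity checked in parallel cultures by total protein SRB staining.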

[12] = read-out: Interferon-inducible T-cell alpha chemoattractant (ITAC), CXCL11 (gene 6373); experiment: BSK_BE3C_ITAC: BioMAP Diversity Plus: BE3C Assay for Interferon-inducible T-cell alpha chemoattractant (ITAC) Biomarker Activity (AID 2284279); conditions: primary human bronchial epithelial cells
In short: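 Steps: dose human bronchial epithelial cells with chemical; incubate 24 h; measure I-TAC by ELISA; fit endpoint in positive direction against DMSO control. Cytotoxicity was checked in parallel cultures by SRB staining at harvest.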

[13] = read-out: Interleukin-8 (IL8), CXCL8 (gene 3576); experiment: BSK_BE3C_IL8: BioMAP Diversity Plus: BE3C Assay for Interleukin-8 (IL8) Biomarker Activity (AID 2284280); conditions: primary human bronchial epithelial cells
In short: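 Measured at 24 h after treatment, IL-8 from human primary bronchial epithelial cells is determined by ELISA, and the response is modelled as increasing relative to DMSO negative control.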

[14] = read-out: Epidermal growth factor receptor (EGFR), EGFR (gene 1956); experiment: BSK_BE3C_EGFR: BioMAP Diversity Plus: BE3C Assay for Epidermal growth factor receptor (EGFR) Biomarker Activity (AID 2284281); conditions: primary human bronchial epithelial cells
In short: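 Measured 24 h after dosing in primary human bronchial epithelial cultures, EGFR was read by ELISA; gain of signal over DMSO control defined activity.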

[15] = read-out: KRT18 (gene 3875); experiment: BSK_BE3C_Keratin818: BioMAP Diversity Plus: BE3C Assay for Keratin 818 Biomarker Activity (AID 2284282); conditions: primary human bronchial epithelial cells
In short: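 ELISA readout of Keratin 8/18 in human primary bronchial epithelial cultures after 24 h chemical exposure, DMSO baseline. Parallel SRB staining (0.1%, TCA-fixed, 560 nm) served as cytotoxicity check.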

[16] = read-out: Matrix Metallopeptidase 9 (MMP9), MMP9 (gene 4318); experiment: BSK_BE3C_MMP9: BioMAP Diversity Plus: BE3C Assay for Matrix Metallopeptidase 9 (MMP9) Biomarker Activity (AID 2284283); conditions: primary human bronchial epithelial cells
In short: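 Cells were dosed, incubated 24 h, then assayed for MMP-9 by ELISA; activity was fitted upward against DMSO. The system used human lung primary bronchial epithelial cells, with SRB total-protein staining run alongside for cytotoxicity.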

[17] = read-out: Plasminogen activator inhibitor-1 (PAI1), SERPINE1 (gene 5054); experiment: BSK_CASM3C_PAI1: BioMAP Diversity Plus: CASM3C Assay for Plasminogen activator inhibitor-1 (PAI1) Biomarker Activity (AID 2284284); conditions: primary human coronary artery smooth muscle cells;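 also: PAI-1 protein level measured by ELISA 24 h after dosing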
[18] = read-out: Monocyte Chemoattractant Protein-1 (MCP1), CCL2 (gene 6347); experiment: BSK_hDFCGF_MCP1: BioMAP Diversity Plus: hDFCGF Assay for Monocyte Chemoattractant Protein-1 (MCP1) Biomarker Activity (AID 2284285); conditions: primary human foreskin fibroblasts
In short: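 MCP-1 ELISA readout was taken 24 hours after dosing primary human dermal fibroblasts in the hDFCGF system, with DMSO as baseline. Parallel sulforhodamine B staining of total protein tracked overt cytotoxicity.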

[19] = read-out: Intercellular Adhesion Molecule 1 (ICAM1), ICAM1 (gene 3383); experiment: BSK_hDFCGF_ICAM1: BioMAP Diversity Plus: hDFCGF Assay for Intercellular Adhesion Molecule 1 (ICAM1) Biomarker Activity (AID 2284287); conditions: primary human foreskin fibroblasts
In short: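 ICAM-1 ELISA readout 24 h after dosing, DMSO as baseline, in human dermal foreskin fibroblast cultures. Cytotoxicity checked in parallel wells by SRB staining (0.1% SRB, 10% TCA fixation, 560 nm).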

[20] = read-out: TIMP metallopeptidase inhibitor 2 (TIMP2), TIMP2 (gene 7077); experiment: BSK_hDFCGF_TIMP2: BioMAP Diversity Plus: hDFCGF Assay for TIMP metallopeptidase inhibitor 2 (TIMP2) Biomarker Activity (AID 2284289); conditions: primary human foreskin fibroblasts
In short: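 Primary human foreskin fibroblasts in the hDFCGF system, dosed for 24 h; TIMP-2 level measured by ELISA, fitted in the positive direction against DMSO; cytotoxicity checked in parallel by sulforhodamine B total protein staining.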

Measured: AC50

CSCCC=O
inactive: [1] | [2] | [3] | [4] | [5]

IC(I)I
inactive: [1] | [2] | [3] | [4] | [5]

CC=Cc1ccc(OCC)c(O)c1
inactive: [1] | [2] | [3] | [4] | [5]

Clc1cc(Cl)c(-c2c(Cl)c(Cl)cc(Cl)c2Cl)cc1Cl
inactive: [2] | [3]
active: [1] 4.55 µM | [4] 11.6 µM | [5] 2.61 µM

Oc1c(Cl)cc(Cl)c(Cl)c1Cc1c(O)c(Cl)cc(Cl)c1Cl
active: [1] 19.6 µM | [4] 5.13 µM | [5] 0.198 µM
inactive: [2] | [3]

C=C(C)C(=O)OCC(CC)(COC(=O)C(=C)C)COC(=O)C(=C)C
active: [1] 19.7 µM | [2] 14.6 µM | [3] 10.1 µM | [4] 15.5 µM | [5] 5.25 µM

O=C(Nc1ccc2c(O)c(N=Nc3ccc(N=Nc4ccc(S(=O)(=O)O)cc4)cc3)c(S(=O)(=O)O)cc2c1)c1ccccc1
active: [8] 32.3 µM and 27.1 µM | [12] 30.4 µM and 20 µM
not listed: [1] | [2] | [3] | [4] | [5]
inactive: all other assays above

CCOC(=O)C(C#N)=C(c1ccccc1)c1ccccc1
inactive: [6] | [7] | [8] | [9] | [10] | [11] | [12] | [13] | [14] | [15] | [16] | [17] | [18] | [19] | [20]
active: [8] 26.1 µM

CCCCCCCCCCCCCCCC(=O)OC/C=C(C)/C=C/C=C(C)/C=C/C1=C(C)CCCC1(C)C
inactive: [1] | [2] | [3] | [4] | [5]

O=CN1CCOCC1
not listed: [1] | [2] | [3] | [4] | [5]
inactive: all other assays above

C[C@@H]1CCN(C(=O)[C@H](CCCN=C(N)N)NS(=O)(=O)c2cccc3c2NC[C@H](C)C3)[C@@H](C(=O)O)C1
inactive: [1] | [2] | [3] | [4] | [5]

C=C(C)C(=O)OCCOCCOCCOC(=O)C(=C)C
inactive: [1] | [2] | [3] | [4] | [5]

c1ccc(CCc2ccccc2)cc1
inactive: [1] | [5]
active: [2] 31.5 µM | [3] 26.8 µM | [4] 37.2 µM

CC1(C)CCC[C@]2(C)[C@H]3CCO[C@]3(C)CC[C@@H]12
inactive: [7] | [11] | [12] | [13] | [14] | [15] | [16] | [17]
active: [6] 36.6 µM and 36.2 µM | [7] 18.7 µM | [8] 30.5 µM and 30.9 µM | [9] 34.7 µM and 34.6 µM | [10] 36.8 µM and 31.3 µM | [13] 27 µM | [14] 33.1 µM | [15] 30.8 µM | [16] 31.6 µM | [18] 30.6 µM and 30.5 µM | [19] 37.5 µM and 37.8 µM | [20] 36.4 µM and 37.9 µM

CC(CN=Cc1ccccc1O)N=Cc1ccccc1O (stereo unspecified)
not listed: [1] | [2] | [3] | [4] | [5]
inactive: all other assays above

Cc1cc(CCC(=O)OCCOCCOCCOC(=O)CCc2cc(C)c(O)c(C(C)(C)C)c2)cc(C(C)(C)C)c1O
inactive: [1] | [2] | [3] | [4] | [5]

CCCCCC(C=O)=Cc1ccccc1
inactive: [1] | [2] | [3] | [4]
active: [5] 28.4 µM

CC(C)(N=C=O)c1cccc(C(C)(C)N=C=O)c1
inactive: [1] | [2] | [3] | [4] | [5]

CCC(C)c1cc([N+](=O)[O-])cc([N+](=O)[O-])c1OC(=O)OC(C)C (stereo unspecified)
active: [1] 20 µM | [2] 20 µM | [3] 24.4 µM | [4] 13.4 µM | [5] 20 µM
